Assay outcomes from PubChem.
Rows were chosen to be rich in hits. Some 2.4% of all compounds tested hit in one or more screens of this group.
M1 ag: agonists of human M1 muscarinic receptor. CHO-K1 hM1, Fluo-8 calcium fluorescence, agonist mode; 0% DMSO, 100% acetylcholine EC100. P11229. activation, % at 3 µM. 0.33% of 360,000 active;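 active means activation above the run's mean compound activation plus 3 SD, cut at about 16% in these data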;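 further: peak over basal fluorescence ratio within a 140 s kinetic read after compound addition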
M1 antag: antagonists of human M1 muscarinic receptor; P11229; CHO-K1 hM1, Fluo-8 calcium fluorescence, ACh EC80 antagonist; inhibition, % at 3 µM; 1.3% of 360,000 active; AID 588852;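 active means percent inhibition above its own plate's cutoff, namely the mean of that plate's compound wells plus 3 SD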;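 further: peak over basal fluorescence ratio during 140 s after agonist addition; 0% = ACh EC80 plus DMSO and 100% = DMSO alone without agonist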
CHRM1 PAM: potentiates human M1 receptor response to acetylcholine; AID 588819; CHO-K1 hM1, Fluo-8 calcium fluorescence, ACh EC20; 0% = ACh EC20, 100% = maximal ACh; 0.088% of 360,000 active; activation, % at 3 µM; in the data active means activation above about 19%, passing the limit was not always enough
CHO-K1 Ca antag: counter-screen for M1 antagonists: effect in parental CHO-K1 cells; ATP-induced calcium, Fluo-8 fluorescence; inhibition, % at 3 µM; 0.6% of 360,000 active; AID 602250;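 active means inhibition above a per-plate cutoff, the plate's mean sample inhibition plus 3 SD, cut at about 24% in these data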;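 further: 0% = DMSO plus EC80 ATP and 100% = DMSO alone without ATP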
CHO-K1 Ca PAM: M1 PAM counterscreen hit in parental CHO-K1 cells | ATP EC20, Fluo-8 calcium fluorescence; 0% at ATP EC20, 100% at ATP max | activation, % at 3 µM | 0.02% of 360,000 active | AID 602247;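 active means activation above the run cutoff, the mean activation of all test compounds plus 3 SD, cut at about 40% in these data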;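 further: peak over basal fluorescence ratio in a 140 s read after ATP addition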
CHO-K1 Ca ag: nonselective activator or artifact in parental CHO-K1 cells | activation, % at 3 µM | 0.48% of 360,000 active | Fluo-8 calcium fluorescence; scaled to maximal ATP response, vehicle zero; in the data active means activation above about 15%;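 further: untransfected CHO-K1 host cells lacking M1 receptor as counterscreen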
The depositor's hits bear a star; · = no result given.

SMILES	M1 ag	M1 antag	CHRM1 PAM	CHO-K1 Ca antag	CHO-K1 Ca PAM	CHO-K1 Ca ag
CCOC(=O)c1cc2sccc2n1CC(=O)Nc1ccc(OC)cc1	-3	2	-1	-8	9	0
O=C(Nc1cc(Cl)cc(Cl)c1)c1cccnc1	3	-6	3	4	8	18*
CC1CCN(CC(=O)N2c3ccccc3CCc3ccccc32)CC1	-7	72*	-27	-7	-7	0
Cc1nn(C)c(C)c1CCC(=O)N1CCCC(N2CCN(c3ccc(F)cc3)CC2)C1 (centres undefined)	-5	-11	5	-13	16	1
COc1c(C)cc(C(=O)C2CCCN(Cc3ccc(Oc4ncccn4)cc3)C2)cc1C (centres undefined)	-1	35*	-19	4	11	6
CCOC(=O)CSc1ccc(C(=O)NCCN2CCOCC2)cc1[N+](=O)[O-]	-6	47*	-24	-4	18	7
COCCNC(=O)C1(C)CCCN(Cc2ccc(Cl)nc2)C1 (centres undefined)	-2	-12	10	3	17	4
Cc1csc2c(N3CCN(C(=O)c4ccc(C(C)(C)C)cc4)CC3)ncnc12	0	21	-14	22	-27	12
O=C(c1cccc(S(=O)(=O)N2CCN(c3ccc(F)cc3)CC2)c1)N1CCCC(C(F)(F)F)C1 (centres undefined)	-2	34*	-12	15	-26	9
CC(C)(C)c1ccc(S(=O)(=O)Nc2noc3ccccc23)cc1	-4	-2	4	-8	-9	1
Nc1c(C(=O)NCC2CCCO2)c2nc3ccccc3nc2n1-c1ccccc1 (centres undefined)	3	28*	-16	0	7	5
CCNC(=S)N/N=C/c1ccc(OCC(=O)Nc2ccc(OC)cc2)c(OC)c1	-1	39*	-16	20	-9	7
CN1CCN(C(=S)c2ccc(-c3cc(Cl)ccc3Cl)o2)CC1	-3	-7	2	-11	20	2
O=C(NC1C2CCCC1CN(C1CC1)C2)c1ccc(Cl)cc1 (centres undefined)	-7	-2	-2	-10	-3	0
COCCNC(=O)c1cccc(Nc2nc(-c3ccccc3)c3cc(Cl)ccc3n2)c1	-4	5	7	5	-1	0
COc1ccc(N2CCN(C(=S)Nc3ccccc3)CC2)cc1	-2	-9	5	0	10	2
O=C(Nc1ccc(Oc2ccccc2)cc1)c1csc([C@H]2C[C@H](O)[C@@H](CO)O2)n1	3	32*	-16	1	-5	14
COc1cccc(N2CCN(C(=O)c3cccc(NC4=NC5CS(=O)(=O)CC5S4)c3)CC2)c1 (centres undefined)	-2	-6	-3	24*	-6	5
CCCC(=O)Nc1ccc(NC(=O)c2ccccc2Cl)nc1	-2	22	-9	24*	-7	0
O=C(O)c1ccc(N/N=C/C=C/c2ccc([N+](=O)[O-])o2)cc1	27*	36*	-13	14	-1	12
COCCNC(=O)CN(C(=O)Cn1nnc2ccccc21)c1ccc(C)c(F)c1	-2	-12	5	-13	9	0
CC(=O)N1CCCc2cc(S(=O)(=O)N3CCCC(C(=O)N4CCN(c5ccccc5)CC4)C3)ccc21 (centres undefined)	5	2	-6	-4	11	16*
CCN1/C(=C/c2ccc3ccccc3[n+]2CCCS(=O)(=O)[O-])C=Cc2cc(C)ccc21	8	-10	19	1	-10	0
COC(=O)c1cc(S(=O)(=O)N2CCN(c3cccc(Cl)c3)CC2)c[nH]1	-3	-7	4	-1	2	1
O=C(Nc1ccccc1)Nc1nc(-c2ccccc2)cs1	10	23	-11	23	-7	9
O=C(CSc1nnc(NC2CCCCC2)s1)N1CCOCC1	-2	-2	8	-12	-4	1
CN1C(=O)c2ccc(N3CCCC3)cc2C1=O	-7	2	-7	-19	6	4
CC(C)(C)OC(=O)n1cc(C(=O)c2ccccc2O)cn1	-2	-1	3	-16	5	0
O=C(CN1CCN(c2ccc(F)cc2)CC1)N1N=CCC1c1ccccc1 (centres undefined)	-12	103*	9	-5	5	2
